In ChEMBL document CHEMBL3988442, “University of Dundee, Small-Polar-MMV Screening Library” (2021):
For some of these results: Entries with a potency or affinity are not part of this list.

Legend:
Set-up in all cases: scale not given: direction of the effect not stated beside the values
[1] = target: Protein translocase subunit SecA (Escherichia coli (strain K12)) (UniProt P10408); test: Assay to Identify E. coli SecA ATPase Inhibitors; format: functional; details: 30 µM
[2] = target: T1, Ubiquitin-activating enzyme e1, putative (Leishmania donovani (strain BPK282A1)) (UniProt E9BSI1); test: Leishmania donovani Ubiquitin Activating Enzyme (LdE1); format: functional; details: 30 µM
T1 sequence (whole entry): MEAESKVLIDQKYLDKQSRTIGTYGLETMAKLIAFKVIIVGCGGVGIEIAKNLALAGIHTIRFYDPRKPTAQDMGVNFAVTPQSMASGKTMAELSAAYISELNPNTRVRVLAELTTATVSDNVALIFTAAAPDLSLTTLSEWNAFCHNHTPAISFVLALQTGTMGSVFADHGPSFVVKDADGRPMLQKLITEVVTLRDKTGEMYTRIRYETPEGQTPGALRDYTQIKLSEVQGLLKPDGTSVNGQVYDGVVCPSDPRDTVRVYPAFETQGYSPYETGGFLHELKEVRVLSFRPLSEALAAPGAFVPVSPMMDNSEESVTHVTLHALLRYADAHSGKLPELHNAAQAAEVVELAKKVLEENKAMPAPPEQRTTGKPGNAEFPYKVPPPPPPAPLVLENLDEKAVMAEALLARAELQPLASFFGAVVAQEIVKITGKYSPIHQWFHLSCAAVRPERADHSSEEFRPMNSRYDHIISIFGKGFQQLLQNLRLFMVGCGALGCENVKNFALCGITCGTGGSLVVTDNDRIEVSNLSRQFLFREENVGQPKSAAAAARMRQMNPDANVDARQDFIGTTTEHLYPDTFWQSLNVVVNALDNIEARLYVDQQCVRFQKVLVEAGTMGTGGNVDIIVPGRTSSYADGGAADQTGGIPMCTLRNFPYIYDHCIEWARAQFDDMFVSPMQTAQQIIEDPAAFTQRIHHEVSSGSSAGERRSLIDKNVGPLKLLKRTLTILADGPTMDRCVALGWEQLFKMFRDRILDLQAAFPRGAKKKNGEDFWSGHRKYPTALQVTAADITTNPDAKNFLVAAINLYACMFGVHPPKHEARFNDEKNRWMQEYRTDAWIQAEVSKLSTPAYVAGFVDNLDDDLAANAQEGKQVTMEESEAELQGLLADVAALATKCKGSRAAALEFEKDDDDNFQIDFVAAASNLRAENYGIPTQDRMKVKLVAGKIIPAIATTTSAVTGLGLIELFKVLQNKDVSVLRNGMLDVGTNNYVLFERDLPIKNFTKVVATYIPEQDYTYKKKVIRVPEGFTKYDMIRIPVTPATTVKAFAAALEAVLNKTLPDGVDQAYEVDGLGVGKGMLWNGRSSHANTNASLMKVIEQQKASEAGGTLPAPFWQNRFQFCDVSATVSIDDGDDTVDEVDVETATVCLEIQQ

[3] = target: T2, Aspartate--tRNA(Asp/Asn) ligase (Mycobacterium tuberculosis (strain ATCC 25618 / H37Rv)) (UniProt P9WFW3); test: Assay for Asp RNA synthetase-1 from Mycobacterium tuberculosis; format: functional; details: 30 µM; also: in the data most compounds retested in dose-response had high values
T2 sequence (whole entry): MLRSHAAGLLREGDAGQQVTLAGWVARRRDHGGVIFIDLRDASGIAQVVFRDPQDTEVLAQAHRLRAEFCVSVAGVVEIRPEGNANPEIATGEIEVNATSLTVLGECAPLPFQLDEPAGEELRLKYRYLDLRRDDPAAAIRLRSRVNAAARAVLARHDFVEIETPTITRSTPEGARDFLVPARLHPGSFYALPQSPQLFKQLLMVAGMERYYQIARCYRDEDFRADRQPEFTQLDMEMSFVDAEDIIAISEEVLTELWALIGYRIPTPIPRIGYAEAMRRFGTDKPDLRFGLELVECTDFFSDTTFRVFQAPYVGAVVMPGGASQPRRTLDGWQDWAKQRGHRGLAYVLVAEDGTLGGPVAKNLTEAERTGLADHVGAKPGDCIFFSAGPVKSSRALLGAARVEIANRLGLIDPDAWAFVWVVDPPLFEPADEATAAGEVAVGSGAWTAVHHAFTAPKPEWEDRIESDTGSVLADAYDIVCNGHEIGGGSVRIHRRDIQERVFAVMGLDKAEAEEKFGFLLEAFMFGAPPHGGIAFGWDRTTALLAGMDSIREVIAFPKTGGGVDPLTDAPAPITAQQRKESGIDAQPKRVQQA

[4] = target: AMP-activated protein kinase, AMPK (Homo sapiens) (UniProt P54646+O43741+P54619+Q9UGJ0+Q9Y478+Q13131+Q9UGI9); test: AMP-dependent Kinase enzyme assay. An in vitro enzyme assay that detects ADP turnover that is directly proportional to AMPK activity. This uses naive AMPK that is activated during the assay with MK-8722; format: functional; details: 30 µM
[5] = target: Sialic acid-binding Ig-like lectin 9 (Homo sapiens) (UniProt Q9Y336); test: Hs-Siglec9 ALPHAscreen SOP 20170721; details: 10 µM
Trypanosoma cruzi = test: Trypanosoma cruzi phosphomannomutase and mannose-1-phosphate guanylyltransferase assay; format: functional; details: 10 µM
[6] = target: T3, Arginase-2, mitochondrial (Homo sapiens) (UniProt P78540); test: in vitro enzyme assay to detect the production of urea directly proportional to the activity of Arginase II; format: functional; details: 33.3 µM; also: in the data most compounds retested in dose-response had high values
T3 sequence (whole entry): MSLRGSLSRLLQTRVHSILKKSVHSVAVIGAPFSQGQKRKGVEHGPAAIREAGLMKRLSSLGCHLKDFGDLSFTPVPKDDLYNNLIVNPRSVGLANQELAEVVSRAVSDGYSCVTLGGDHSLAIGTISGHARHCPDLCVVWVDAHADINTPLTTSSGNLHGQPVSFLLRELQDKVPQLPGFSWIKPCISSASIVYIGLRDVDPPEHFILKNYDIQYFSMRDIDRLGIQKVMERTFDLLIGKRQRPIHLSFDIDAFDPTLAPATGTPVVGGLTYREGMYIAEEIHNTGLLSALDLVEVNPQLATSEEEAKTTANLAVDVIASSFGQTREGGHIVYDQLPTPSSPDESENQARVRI

[7] = target: T4, Proteasome subunit beta (Trypanosoma cruzi) (UniProt O96673); test: Trypanosoma cruzi proteasome chymotrypsin-like activity (TcProtChymo) assay.; also: in the data most compounds retested in dose-response had high values; format: functional; details: 9.37 µM
T4 sequence (whole entry): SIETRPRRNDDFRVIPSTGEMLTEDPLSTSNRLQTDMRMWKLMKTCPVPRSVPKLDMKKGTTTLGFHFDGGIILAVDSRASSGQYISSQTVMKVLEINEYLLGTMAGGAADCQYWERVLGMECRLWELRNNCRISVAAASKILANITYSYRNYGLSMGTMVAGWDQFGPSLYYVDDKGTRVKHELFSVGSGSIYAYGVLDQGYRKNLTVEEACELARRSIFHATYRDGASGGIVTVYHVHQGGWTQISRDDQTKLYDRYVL

Homo sapiens = species: Homo sapiens; test: To identify inhibition of the IFN signalling (Jak-Stat) pathway via expression of an eGFP reporter gene under the control of an IFN-stimulated response element (ISRE) containing MxA promoter.; format: functional; details: 30 µM
[8] = target: Shiga toxin 2 (Escherichia coli O157:H7) (UniProt P09385+P09386); test: E. coli 0.157:H7 Shiga Toxin SOP - stx2 screening assay; format: functional; details: 30 µM
[9] = target: T5, Tyrosyl-tRNA synthetase, putative (Trypanosoma cruzi (strain CL Brener)) (UniProt Q4DSP6); test: Trypanosoma cruzi tyrosyl tRNA synthetase (TcYRS) _High Tyrosine SOP; format: functional; details: 30 µM; also: in the data most compounds retested in dose-response had high values
T5 sequence (whole entry): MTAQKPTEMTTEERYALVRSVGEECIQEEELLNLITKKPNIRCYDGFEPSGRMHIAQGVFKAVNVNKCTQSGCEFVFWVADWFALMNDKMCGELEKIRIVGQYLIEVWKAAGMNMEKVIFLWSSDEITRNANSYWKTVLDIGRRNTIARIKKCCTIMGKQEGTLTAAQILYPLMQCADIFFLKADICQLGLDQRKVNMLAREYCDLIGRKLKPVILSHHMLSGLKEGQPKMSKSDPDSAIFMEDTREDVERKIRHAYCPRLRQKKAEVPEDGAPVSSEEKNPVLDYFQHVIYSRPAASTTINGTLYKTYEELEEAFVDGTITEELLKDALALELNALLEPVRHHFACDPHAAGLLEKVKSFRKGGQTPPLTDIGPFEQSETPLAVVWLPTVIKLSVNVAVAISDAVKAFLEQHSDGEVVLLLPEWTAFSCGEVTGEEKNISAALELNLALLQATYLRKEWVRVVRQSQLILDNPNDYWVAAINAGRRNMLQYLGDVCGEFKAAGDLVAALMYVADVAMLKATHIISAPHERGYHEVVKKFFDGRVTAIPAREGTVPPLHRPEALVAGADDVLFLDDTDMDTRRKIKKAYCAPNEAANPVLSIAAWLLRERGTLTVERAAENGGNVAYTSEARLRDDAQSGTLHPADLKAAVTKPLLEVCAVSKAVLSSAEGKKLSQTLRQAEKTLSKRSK

[10] = target: T5, Tyrosyl-tRNA synthetase, putative (Trypanosoma cruzi (strain CL Brener)); test: Trypanosoma cruzi tyrosyl tRNA synthetase (TcYRS) SOP; format: functional; details: 30 µM
[11] = target: Chromo domain-containing protein 1 (Saccharomyces cerevisiae (strain ATCC 204508 / S288c) (Baker's yeast)) (UniProt P32657); test: ScCHD-1 Enzyme Inhibition Assay; format: functional; details: 30 µM; also: in the data most compounds retested in dose-response had high values
Sequence of Chromo domain-containing protein 1 (Saccharomyces cerevisiae (strain ATCC 204508 / S288c) (Baker's yeast)) (P32657 whole entry, the tested form may be a part): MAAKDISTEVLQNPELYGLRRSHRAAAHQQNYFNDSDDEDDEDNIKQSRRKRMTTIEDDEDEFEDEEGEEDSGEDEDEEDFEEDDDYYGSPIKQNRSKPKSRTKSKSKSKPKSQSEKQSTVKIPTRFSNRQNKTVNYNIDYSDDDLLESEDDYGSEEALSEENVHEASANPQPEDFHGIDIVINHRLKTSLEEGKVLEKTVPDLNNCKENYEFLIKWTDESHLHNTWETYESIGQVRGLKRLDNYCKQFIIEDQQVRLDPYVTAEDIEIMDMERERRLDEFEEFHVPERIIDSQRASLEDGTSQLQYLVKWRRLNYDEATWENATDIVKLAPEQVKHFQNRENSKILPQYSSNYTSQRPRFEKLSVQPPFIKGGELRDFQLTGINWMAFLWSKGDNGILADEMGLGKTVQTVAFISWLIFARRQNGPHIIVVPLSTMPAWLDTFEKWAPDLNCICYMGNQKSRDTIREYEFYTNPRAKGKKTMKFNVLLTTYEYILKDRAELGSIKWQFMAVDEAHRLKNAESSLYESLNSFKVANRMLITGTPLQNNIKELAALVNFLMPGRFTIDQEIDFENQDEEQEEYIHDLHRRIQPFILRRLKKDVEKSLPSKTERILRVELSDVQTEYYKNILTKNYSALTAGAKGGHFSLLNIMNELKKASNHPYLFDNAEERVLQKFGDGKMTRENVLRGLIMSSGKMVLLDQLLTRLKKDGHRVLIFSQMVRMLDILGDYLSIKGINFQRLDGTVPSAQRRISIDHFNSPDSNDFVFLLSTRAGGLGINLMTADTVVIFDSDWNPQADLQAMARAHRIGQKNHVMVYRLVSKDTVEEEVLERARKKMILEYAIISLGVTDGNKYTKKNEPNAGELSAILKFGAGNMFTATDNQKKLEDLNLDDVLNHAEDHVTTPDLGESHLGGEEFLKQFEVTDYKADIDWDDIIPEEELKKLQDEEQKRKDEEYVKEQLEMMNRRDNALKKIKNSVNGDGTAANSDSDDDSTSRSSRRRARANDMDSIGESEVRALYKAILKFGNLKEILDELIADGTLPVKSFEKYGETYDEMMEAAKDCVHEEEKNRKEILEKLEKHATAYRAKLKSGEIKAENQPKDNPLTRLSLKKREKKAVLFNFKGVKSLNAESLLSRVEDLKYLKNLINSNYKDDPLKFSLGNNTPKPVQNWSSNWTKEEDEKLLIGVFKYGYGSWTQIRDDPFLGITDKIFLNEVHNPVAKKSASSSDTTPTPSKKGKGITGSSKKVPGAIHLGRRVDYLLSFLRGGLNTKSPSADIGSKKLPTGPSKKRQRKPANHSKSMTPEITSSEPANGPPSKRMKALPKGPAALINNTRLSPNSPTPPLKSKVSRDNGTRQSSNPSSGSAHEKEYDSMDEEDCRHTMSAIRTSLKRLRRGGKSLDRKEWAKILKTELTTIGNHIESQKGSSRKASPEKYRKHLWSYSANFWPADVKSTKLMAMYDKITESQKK

Sequence of Protein translocase subunit SecA (Escherichia coli (strain K12)) (P10408 whole entry): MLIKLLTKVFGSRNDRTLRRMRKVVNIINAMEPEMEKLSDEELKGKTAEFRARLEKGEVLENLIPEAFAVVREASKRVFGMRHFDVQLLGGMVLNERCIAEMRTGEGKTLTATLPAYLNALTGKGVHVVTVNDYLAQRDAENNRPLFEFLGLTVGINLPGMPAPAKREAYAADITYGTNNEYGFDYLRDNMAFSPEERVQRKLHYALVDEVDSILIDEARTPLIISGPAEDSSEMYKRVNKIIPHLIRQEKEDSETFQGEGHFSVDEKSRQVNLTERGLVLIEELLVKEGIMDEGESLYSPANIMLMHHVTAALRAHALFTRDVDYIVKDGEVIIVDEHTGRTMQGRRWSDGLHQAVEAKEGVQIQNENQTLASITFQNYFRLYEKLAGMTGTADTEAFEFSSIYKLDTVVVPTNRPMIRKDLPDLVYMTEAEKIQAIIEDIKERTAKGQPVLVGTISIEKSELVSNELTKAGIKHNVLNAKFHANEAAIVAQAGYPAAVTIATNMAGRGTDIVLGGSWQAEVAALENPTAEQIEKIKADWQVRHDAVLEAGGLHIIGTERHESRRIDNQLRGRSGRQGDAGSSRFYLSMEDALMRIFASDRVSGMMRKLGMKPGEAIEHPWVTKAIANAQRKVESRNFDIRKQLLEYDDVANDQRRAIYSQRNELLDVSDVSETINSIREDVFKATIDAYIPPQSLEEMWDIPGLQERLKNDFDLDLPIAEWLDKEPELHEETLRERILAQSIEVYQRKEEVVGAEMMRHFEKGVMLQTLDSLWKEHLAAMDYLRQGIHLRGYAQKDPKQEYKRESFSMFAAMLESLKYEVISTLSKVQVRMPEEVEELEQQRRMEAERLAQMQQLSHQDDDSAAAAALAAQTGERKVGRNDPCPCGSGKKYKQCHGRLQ
Sequence of Sialic acid-binding Ig-like lectin 9 (Homo sapiens) (Q9Y336 whole entry): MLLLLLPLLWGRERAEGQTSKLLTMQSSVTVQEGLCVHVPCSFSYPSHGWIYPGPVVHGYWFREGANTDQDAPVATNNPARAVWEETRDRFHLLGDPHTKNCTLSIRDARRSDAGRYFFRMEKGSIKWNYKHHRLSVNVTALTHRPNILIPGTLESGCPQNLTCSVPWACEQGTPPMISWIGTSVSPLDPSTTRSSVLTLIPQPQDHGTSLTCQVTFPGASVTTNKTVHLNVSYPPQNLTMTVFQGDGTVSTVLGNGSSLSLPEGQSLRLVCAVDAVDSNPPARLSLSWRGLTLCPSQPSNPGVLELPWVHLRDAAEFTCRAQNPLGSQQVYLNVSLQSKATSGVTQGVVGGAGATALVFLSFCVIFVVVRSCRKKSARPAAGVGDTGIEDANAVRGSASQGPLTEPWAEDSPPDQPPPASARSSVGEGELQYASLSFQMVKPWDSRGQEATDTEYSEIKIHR

Structure (SMILES) | Percent Effect [1] [%] | Percent Effect [2] [%] | Percent Effect [3] [%] | Percent Effect [4] [%] | Percent Effect [5] [%] | Percent Effect (Trypanosoma cruzi) [%] | Percent Effect [6] [%] | Percent Effect [7] [%] | Percent Effect (Homo sapiens) [%] | Percent Effect [8] [%] | Percent Effect [9] [%] | Percent Effect [10] [%] | Percent Effect [11] [%]
COC[C@]12COC[C@H]1CN(Cc1cccnc1OC)C2 | -3.99 | 9.33 | -1.36 | 1.98 | 1.86 | -4.32 | -8.63 | 18.7 | -3.88 | -17.2 | 7.41 | 5.13 | -3.25
COc1cc(CNCC(O)c2ccc(F)c(F)c2)cc2c1OCO2 (stereo not given) | -2.52 | 13.5 | 1.66 | 1.05 | 3.77 | -6.41 | 0.185 | 18.1 | 17.8 | -9.43 | 7.92 | 13.4 | -5.65
Cc1csc(CN2CCC[C@]3(C[C@H](Oc4ccccn4)CO3)C2)n1 | 0.108 | 16.4 | 2.42 | -0.448 | 1.76 | 3.57 | 2.4 | 3.85 | 21.9 | -19.3 | 3.12 | 21 | -4.03
O=C([C@H]1C[C@H]2OCC[C@H]2N(Cc2ccncc2)C1)N1CCCCO1 | -5.42 | 18.7 | 0.349 | -3.96 | -0.793 | 5.6 | -46.4 | 15.9 | -2.86 | -11.8 | 8.33 | 25 | -6.46
CC1=N[C@@]2(CC[C@@H]3CNC[C@@H]32)C(=O)N1CC(C)C | 0.0241 | 13.5 | 7.41 | -8.73 | -11.6 | -6.35 | 7.96 | 11.2 | 30.2 | -6.54 | -1.08 | 0 | -5.25
CC(C)NC(=O)[C@H]1C[C@@H]2[C@@H](C1)OCCN2Cc1cccnc1 | 1.37 | -5.33 | 3.61 | 10.3 | 6.39 | -4.25 | -52.9 | 1.54 | 7.17 | -9.38 | 3.12 | 2.5 | -0.286
CN1C(=O)C2(CCN(CC3CC3)CC2)c2ccccc21 | -0.0958 | 10.8 | -2.95 | -1.71 | -10.2 | -6.16 | 0.955 | 16.4 | -8.93 | -0.91 | 2.16 | 17.9 | -2.43
CNC(=O)CN1CCOCC2(CCCN(Cc3cccnc3)C2)C1 (stereo not given) | -1.67 | -2.7 | 2.13 | 2.03 | -2.12 | -4.1 | -0.833 | 0.93 | -2.53 | -22.5 | 6.93 | 1.22 | 3.52
Cc1cc(CN2C[C@@H]3COC[C@]3(CNC(=O)c3ccno3)C2)no1 | -5.72 | 2.7 | 6.65 | 2.65 | 4.53 | 0.293 | 8.6 | 13.1 | -16.8 | -2.33 | 3.24 | 5.13 | 1.22
O=C(N[C@H]1CN[C@H]2CCCO[C@H]21)c1cccnc1 | 1.71 | 16.4 | -0.775 | -3.57 | 7.91 | 5.36 | -2.4 | 9.33 | 8.46 | -2.82 | 8.33 | 11.1 | -3
